# Measurements: PubChem BioAssay AID2736 (Broad Institute, 2010)
# This is one part of the list. The source made the active and inactive calls.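 How the source made its calls: active means every replicate shows more than 75% inhibition of signal versus neutral control wells; inconclusive means half to three quarters of replicates exceed 75% inhibition; inactive means fewer than half of replicates exceed 75% inhibition.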
# Assay: Vibrio harveyi AI-2 signaling luminescence modulation – JMH597 strain, confirmation (AID 2736)
# Conditions: Vibrio harveyi JMH597 AI-2 quorum sensing luminescence, 9 h; at 7.5 µM; stronger effect = higher value; luxN and CqsS knockout, AI-2 only
row,Compound,inhibition
1,CC(=O)c1cccc(OCc2cc(C(=O)NC(C)Cc3cccnc3)no2)c1 (stereo not drawn),95.5% (active)
2,CC(C)(C)c1ccc(OC2=CS(=O)(=O)c3ccccc32)cc1,96.6% (active)
3,CCOc1ccc(/C=N/NC(N)=S)cc1,94.3% (active)
4,O=C(c1cc(-c2cccc(O)c2)on1)N1CCc2ccccc2C1,94.4% (active)
5,Cc1ccsc1C(=O)OCC(=O)c1cc2ccccc2o1,96.8% (active)
6,O=C1COc2ccc(S(=O)(=O)Nc3ccc(OC(F)(F)F)cc3)cc2N1,99.2% (active)
7,Cc1nn(CC(=O)Nc2ccc(F)cc2)c(=O)c2ccccc12,99% (active)
8,COC(=O)C1CCN(C(=O)c2ccc3oc(Cc4ccc(Cl)cc4)nc3c2)CC1,96.4% (active)
9,COC(=O)c1ccc(SCc2ccccc2)nc1,97.3% (active)
10,Cc1ccccc1NC(=O)CCOc1ccccc1,91.6% (active)
11,CN(Cc1cnccn1)C(=O)c1cc(COc2cccc(C(F)(F)F)c2)on1,97.2% (active)
12,CCOC(=O)c1nn(-c2cccc(C)c2)cc1C(=O)c1ccccc1,93.5% (active)
13,O=C(Cn1cnc2ccccc2c1=O)Nc1cccc(S(=O)(=O)N2CCCCC2)c1,88.6% (active)
14,Cc1ccccc1C(=O)Nc1ccc(N2CCCCCC2)cc1,94.5% (active)
15,COc1ccc(/C(N)=N/OC(=O)Cc2ccccc2)cc1,96% (active)
16,O=C(COc1ncnc2ccccc12)NC(=O)NCc1ccccc1,96.5% (active)
17,Cc1ccc(Cc2nc(-c3cccc(C)c3)no2)cc1,94.6% (active)
18,O=C(COC(=O)C1CCCCC1)Nc1ccc([N+](=O)[O-])cc1,95.3% (active)
